# Experimental data taken from PubChem BioAssay (Tox21).
# Inconclusive results are not listed. Entries that show only a call come without a potency. Activity calls are given as the source filed them. Unless noted, the call rests on the fitted dose curve; in most records, active means well fitted curve in the direction sought with a large enough effect in the repeat runs; inconclusive means weak or mixed curves; inactive means no such curve, though single readings can be large; an effect the other way counts as inactive or inconclusive.
# Columns and labels:
# [1] = qHTS assay for small molecule agonists of the p53 signaling pathway (AID 651631; calls by dose curve; further: nearly all actives have a fitted effect of over 15% in size)
# Outline: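 HCT-116 cells carrying a beta-lactamase reporter under p53 response elements were dosed with compound for 16 h at 37 °C. LiveBLAzer B/G FRET substrate was then added for 2 h at room temperature, and fluorescence intensity was read to detect pathway agonism.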
# [2] = qHTS assay for small molecule agonists of the p53 signaling pathway - cell viability (AID 651633; calls by dose curve;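 further: p53RE-bla HCT reporter cells with a stable beta-lactamase p53 reporter; nearly all actives have a fitted effect of over 30% in size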)
# Outline: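 p53RE-bla cells, seeded at 4,000 per well and rested 5 h at 37 C/5% CO2, received compounds in DMSO for 16 h at 37 C. CellTiter-Glo was then added, and luminescence was read after 30 min at room temperature to gauge cytotoxicity.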
# [3] = qHTS assay for small molecules that induce genotoxicity in human embryonic kidney cells expressing luciferase-tagged ATAD5 - cell viability (AID 651634; calls by dose curve; further: nearly all actives have a fitted effect of over 25% in size)
# Outline: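 15.5 hr compound or vehicle exposure of HEK293T cells expressing luciferase-tagged ATAD5 at 37C; live-cell protease activity is read by fluorescence after 30 min of CellTiter-Fluor.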
# [4] = qHTS assay for small molecule disruptors of the mitochondrial membrane potential - cell viability (AID 720634; calls by dose curve;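 further: human HepG2 liver cancer cells; nearly all actives have a fitted effect of over 20% in size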)
# Outline: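 In this qHTS format, HepG2 cells plated overnight were pinned with compound, incubated 1 hr, and assayed for ATP luminescence with CellTiter-Glo after m-MPI dye addition.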
# [5] = qHTS assay for small molecule disruptors of the mitochondrial membrane potential (AID 720635); further: potency means the concentration at half of the fitted maximal effect
# Outline: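 HepG2 cells (2,000/well) attached overnight at 37C, then took compound for 1 hr at 37C, 5% CO2. Mito-MPS dye was added for 30 min; fluorescence was read at 490/535 nm (monomers) and 540/590 nm (aggregates).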
# [6] = qHTS assay to test for compound auto fluorescence at 590 nm (red) in HepG2 cells (AID 720674)
# Outline: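 Intrinsic compound fluorescence in the red window (Ex/Em 540/590 nm) is measured in attached HepG2 cells exposed for 1 hr, DMSO vehicle as baseline, benchmarked to Rose Bengal sodium.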
# [7] = qHTS assay to test for compound auto fluorescence at 535 nm (green) in HepG2 cells (AID 720675)
# [8] = qHTS assay to test for compound auto fluorescence at 460 nm (blue) in HEK293 cells (AID 720678)
# Outline: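 Intrinsic compound fluorescence is recorded in live HEK293 cultures after overnight incubation at 37C, 5% CO2, using excitation 405 nm and emission 460 nm. Values are referenced to triamterene.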
# [9] = qHTS assay to test for compound auto fluorescence at 590 nm (red) in HEK293 cells (AID 720679)
# Outline: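 Red autofluorescence, HEK293 cells: 2,000 cells/well; attach 4-5 hr 37C; add 23 nL cpd or DMSO; incubate o/n 37C 5% CO2; read Ex540/Em590; Rose Bengal sodium reference.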
# [10] = qHTS assay to test for compound auto fluorescence at 535 nm (green) in HEK293 cells (AID 720680)
# [11] = qHTS assay to test for compound auto fluorescence at 460 nm (blue) in HEK293 cell free culture (AID 720681)
# Outline: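 Test compounds were pinned into cell-free culture medium (DMEM with 10% FBS) and fluorescence was read directly at Ex/Em 405/460 nm. Signals were expressed as fluorescence equivalents of triamterene, with DMSO vehicle as control.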
# [12] = qHTS assay to test for compound auto fluorescence at 535 nm (green) in HEK293 cell free culture (AID 720682)
# Outline: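 Green-label autofluorescence (485 nm excitation, 535 nm emission) measured on compound added to cell-free culture medium (DMEM, 10% FBS). Output is expressed relative to fluorescein.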
# [13] = qHTS assay to test for compound auto fluorescence at 590 nm (red) in HEK293 cell free culture (AID 720683)
# Outline: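 Tox21 10K library compounds were pinned into cell-free DMEM with 10% FBS and fluorescence was read at excitation 540 nm. Activity is expressed as Rose Bengal sodium equivalency.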
# [14] = qHTS assay to test for compound auto fluorescence at 590 nm (red) in HepG2 cell free culture (AID 720684)
# Outline: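 Ex 540 / Em 590 nm read of compound in cell-free MEM (10% FBS). Rose Bengal sodium reference.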
# [15] = qHTS assay to test for compound auto fluorescence at 460 nm (blue) in HepG2 cell free culture (AID 720685)
# Outline: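 Cell-free plates of MEM plus 10% FBS received 23 nL compound or DMSO vehicle; blue-channel (405/460 nm) intensity scored against triamterene as reference fluorophore.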
# [16] = qHTS assay to test for compound auto fluorescence at 535 nm (green) in HepG2 cell free culture (AID 720686)
# [17] = qHTS assay to test for compound auto fluorescence at 460 nm (blue) in HepG2 cells (AID 720687)
# Outline: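 Cells (2,000/well in MEM with 10% FBS) attached overnight at 37 C, then were exposed to compound or DMSO for 1 hr at 37 C, 5% CO2. Fluorescence read at Ex/Em 405/460 nm, expressed as triamterene-equivalent signal.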
# [18] = target: Glucocorticoid receptor (Homo sapiens) (UniProt P04150); experiment: qHTS assay to identify small molecule agonists of the glucocorticoid receptor (GR) signaling pathway (AID 720691; active means well fitted activation curve with a large enough effect in the signal ratio in the repeat runs, not every such curve was filed as active; the % refers to the signal ratio); conditions: GR-bla HeLa, beta-lactamase reporter ratio, 18 h; activation: at 62.4 µM (top of the series) unless noted
# Outline: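 Measures GR pathway activation through a GRE-beta-lactamase reporter stably integrated in HeLa cells, with 18 h compound treatment at 37 C and fluorescence detection using a FRET substrate.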
# [19] = target: Glucocorticoid receptor (Homo sapiens) (UniProt P04150); experiment: qHTS assay to identify small molecule antagonists of the glucocorticoid receptor (GR) signaling pathway (AID 720692; active means well fitted inhibition curve with a large enough effect in the signal ratio in the repeat runs, not every such curve was filed as active; the % refers to the signal ratio)
# Outline: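 Tox21 10K library screened in concentration-response for blockade of dexamethasone (5 nM final)-induced GRE-bla reporter activity in HeLa cells; 18 h treatment, fluorescence read.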
# [20] = qHTS assay for small molecules that induce genotoxicity in human embryonic kidney cells expressing luciferase-tagged ATAD5 (AID 651632); further: nearly all actives have a fitted effect of over 15% in size
# Outline: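 Concentration-response screen for ATAD5 upregulation in HEK293T luciferase reporter cells; 16 hr treatment at 37C, then luminescence after 30 min with Amplite at room temperature.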
# Sequence of Glucocorticoid receptor (Homo sapiens) (P04150 whole entry, looked up): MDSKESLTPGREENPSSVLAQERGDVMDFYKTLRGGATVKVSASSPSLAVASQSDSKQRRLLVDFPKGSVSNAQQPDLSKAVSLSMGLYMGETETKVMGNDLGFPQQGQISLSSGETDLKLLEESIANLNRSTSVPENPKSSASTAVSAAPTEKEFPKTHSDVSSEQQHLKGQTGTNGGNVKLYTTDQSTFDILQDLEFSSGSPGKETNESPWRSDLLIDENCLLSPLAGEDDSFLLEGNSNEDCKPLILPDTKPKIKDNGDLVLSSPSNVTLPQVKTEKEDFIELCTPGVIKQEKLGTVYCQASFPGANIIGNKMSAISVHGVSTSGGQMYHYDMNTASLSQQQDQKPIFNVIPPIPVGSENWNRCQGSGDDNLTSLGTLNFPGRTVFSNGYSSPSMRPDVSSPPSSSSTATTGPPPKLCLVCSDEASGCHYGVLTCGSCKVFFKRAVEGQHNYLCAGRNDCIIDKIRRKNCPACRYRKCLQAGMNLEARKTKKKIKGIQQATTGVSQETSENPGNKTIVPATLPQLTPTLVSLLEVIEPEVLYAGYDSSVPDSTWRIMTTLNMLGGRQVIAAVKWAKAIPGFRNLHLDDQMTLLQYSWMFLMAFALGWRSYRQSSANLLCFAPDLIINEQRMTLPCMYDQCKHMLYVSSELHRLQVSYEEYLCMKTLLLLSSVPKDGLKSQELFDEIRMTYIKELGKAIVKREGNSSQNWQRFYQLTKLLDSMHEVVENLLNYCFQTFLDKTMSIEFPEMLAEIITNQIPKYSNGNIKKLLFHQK
SMILES,Potency [1],Potency [2],Potency [3],Potency [4],Potency [5],outcome [6],outcome [7],Potency [8],outcome [9],outcome [10],Potency [11],outcome [12],outcome [13],outcome [14],Potency [15],outcome [16],outcome [17],Potency [18],Potency [19],Potency [20]
NC(=O)NNc1ccccc1,inactive,inactive,inactive,inactive,inactive,inactive,inactive,inactive,inactive,inactive,inactive,inactive,inactive,inactive,inactive,inactive,inactive,inactive,inactive,–
OCCOCCOCCOCCO,inactive,inactive,inactive,inactive,inactive,inactive,inactive,inactive,–,inactive,inactive,inactive,inactive,inactive,inactive,inactive,inactive,inactive,inactive,–
COCC(C)O (configuration not stated),inactive,inactive,inactive,inactive,–,–,inactive,inactive,–,inactive,inactive,inactive,inactive,inactive,inactive,inactive,inactive,inactive,inactive,–
C/C=C(C)/C=C/C=C(C)C,inactive,–,inactive,inactive,–,–,inactive,inactive,inactive,inactive,inactive,inactive,inactive,inactive,inactive,inactive,inactive,–,–,inactive
C=C1C2CCC(C2)C1(C)C (configuration not stated),inactive,–,inactive,inactive,–,inactive,inactive,inactive,–,inactive,inactive,inactive,inactive,inactive,inactive,inactive,–,inactive,inactive,inactive
CC(C)NCC(O)COc1cccc2ccccc12 (configuration not stated),inactive,inactive,inactive,inactive,–,–,inactive,inactive,inactive,inactive,inactive,inactive,inactive,inactive,inactive,inactive,–,–,–,–
CS(=O)(=O)Nc1ccc([N+](=O)[O-])cc1Oc1ccccc1,inactive,inactive,–,–,–,–,inactive,inactive,inactive,inactive,inactive,inactive,inactive,inactive,inactive,inactive,inactive,–,–,–
CCC(C)C=O (configuration not stated),inactive,inactive,inactive,inactive,–,inactive,inactive,inactive,inactive,inactive,inactive,inactive,inactive,inactive,inactive,inactive,–,–,–,–
CC[Si](OC(C)=O)(OC(C)=O)OC(C)=O,inactive,inactive,inactive,inactive,–,inactive,inactive,inactive,inactive,inactive,inactive,inactive,inactive,inactive,inactive,inactive,inactive,–,–,–
Nc1cc(-c2ccncc2)c[nH]c1=O,inactive,inactive,inactive,inactive,inactive,inactive,inactive,inactive,–,inactive,inactive,inactive,inactive,inactive,inactive,inactive,inactive,inactive,–,–
O=C(Cl)c1c(Cl)c(Cl)c(C(=O)Cl)c(Cl)c1Cl,inactive,inactive,inactive,inactive,inactive,inactive,inactive,inactive,–,inactive,inactive,inactive,inactive,inactive,inactive,inactive,inactive,inactive,inactive,–
Clc1cc(Cl)c(Cl)cc1Cl,inactive,inactive,inactive,inactive,inactive,inactive,inactive,inactive,inactive,inactive,inactive,inactive,inactive,inactive,inactive,inactive,inactive,inactive,inactive,–
CC1(C)CC(N=C=O)CC(C)(CN=C=O)C1 (configuration not stated),inactive,inactive,inactive,inactive,–,–,inactive,inactive,inactive,inactive,inactive,inactive,inactive,inactive,inactive,inactive,inactive,–,–,–
CC1CC(OC(=O)c2ccccc2O)CC(C)(C)C1 (configuration not stated),inactive,inactive,inactive,inactive,27 µM (active),inactive,inactive,inactive,inactive,inactive,inactive,inactive,inactive,inactive,inactive,inactive,inactive,inactive,inactive,–
C[C@@H](O)[C@H]1C(=O)N2C(C(=O)O)=C(S[C@@H]3CN[C@H](C(=O)N(C)C)C3)[C@H](C)[C@H]12,inactive,inactive,inactive,inactive,–,inactive,inactive,inactive,inactive,inactive,inactive,inactive,inactive,inactive,inactive,inactive,–,inactive,–,–
CC(=O)CCc1ccccc1,inactive,–,inactive,inactive,inactive,inactive,inactive,inactive,inactive,inactive,inactive,inactive,inactive,inactive,inactive,inactive,inactive,–,–,–
